Outcome and AC50 data for 16 molecules are collected here from PubChem BioAssay (EPA / NIEHS).

Structures are written as SMILES. Where “and” joins values, the source holds several entries; their conditions need not be identical. Identical values can stand only once. A structure can be active in one record and inactive in another. Calls of active or inactive are those of the source. How the source made its calls: active means hit-call score of the fitted dose curve at least 0.9, where 1 is the maximum; inactive means score below 0.9.

A short description of test [1]: APR_HepG2_NuclearSize_72hr: Apredica 72-hour HepG2 Assay for Nuclear Size (AID 2282925). The conditions noted are these: high-content imaging, actives raise or lower the signal. The method, boiled down: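 Read-out: nuclear diameter from Hoechst 33342 images (ArrayScan, 20x, six fields/well), via cell-cycle image analysis. HepG2 were dosed 0.39–200 uM for 72 hr in 0.5% DMSO. Bidirectional fit relative to DMSO.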

Test [2] can be described thus: ATG_CRE_CIS: Attagene CIS-FACTORIAL HepG2 Assay for human cAMP Responsive Element (CRE) binding protein 3 (AID 2282926). Conditions: HepG2 CRE cis-reporter, Attagene multiplexed mRNA; actives raise or lower the signal. In short, it runs like this: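 Endogenous transcription factor activity read via CRE-regulated reporter transcripts in transfected HepG2 cells. After 24 h exposure, RNA was reverse-transcribed, amplified, fluorescently labelled and sized by capillary electrophoresis; gain or loss fitted against DMSO.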

Test [3] deals with CCAAT/enhancer-binding protein beta (Homo sapiens) (UniProt P17676). As to the kind of experiment: ATG_C_EBP_CIS: Attagene CIS-FACTORIAL HepG2 Assay for human CCAAT/Enhancer Binding Protein (C/EBP) beta (AID 2282927). Conditions: HepG2 Attagene cis-factorial transcription factor reporter; actives raise or lower the signal. The method, boiled down: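 HepG2 transiently transfected with multiplexed reporter units under cis-regulatory promoters reporting endogenous C/EBPb activity. After 24 h exposure, reporter mRNA assayed by RT-PCR, fluorescent labelling, HpaI digestion and capillary electrophoresis; bidirectional fitting versus DMSO.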
CCAAT/enhancer-binding protein beta (Homo sapiens), sequence (P17676 whole entry, looked up): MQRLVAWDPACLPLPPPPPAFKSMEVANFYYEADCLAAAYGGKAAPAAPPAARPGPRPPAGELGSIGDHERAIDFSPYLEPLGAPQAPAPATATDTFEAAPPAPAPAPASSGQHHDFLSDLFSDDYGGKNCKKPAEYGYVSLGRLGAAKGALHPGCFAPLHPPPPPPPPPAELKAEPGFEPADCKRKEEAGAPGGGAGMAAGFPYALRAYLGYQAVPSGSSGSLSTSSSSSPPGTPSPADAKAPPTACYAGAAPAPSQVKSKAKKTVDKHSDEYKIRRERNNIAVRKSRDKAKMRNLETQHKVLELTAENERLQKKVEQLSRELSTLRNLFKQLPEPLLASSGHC

Test [4] is described as follows: ATG_CMV_CIS: Attagene CIS-FACTORIAL HepG2 Assay for human CMV (Internal Marker) (AID 2282928).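 Further: endpoint acts as a background internal control marker rather than a target.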 Conditions: HepG2 CMV promoter reporter, transcription factor profiling; actives raise or lower the signal. The method, boiled down: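 Bidirectional fits against DMSO are applied to reporter mRNA, read by RT-PCR with capillary electrophoresis, from HepG2 cells exposed 24 h. The endpoint serves as an internal CMV background marker within the cis-factorial reporter panel.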

A short description of test [5]: ATG_DR4_LXR_CIS: Attagene CIS-FACTORIAL HepG2 Assay for human Liver X Receptor (LXR), DR4 submotif (AID 2282929). Conditions: HepG2 Attagene DR4 cis-reporter, mRNA transcription; actives raise or lower the signal. In short, it runs like this:
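Measures endogenous transcription factor activity via a DR4-driven reporter transcript in human HepG2 cells. Compounds incubated 24 h; mRNA quantified by RT-PCR and capillary electrophoresis, analysed as gain or loss of signal versus DMSO.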

Test [6] deals with Aryl hydrocarbon receptor (Homo sapiens) (UniProt P35869). As to the kind of experiment: ATG_Ahr_CIS: Attagene CIS-FACTORIAL HepG2 Assay for human Aryl Hydrocarbon Receptor (Ahr) (AID 2282930). The conditions noted are these: HepG2 AhR cis-factorial reporter transcription; actives raise or lower the signal. In short, it runs like this:
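HepG2 cells transiently transfected with cis-element-driven multiplexed reporter units; endogenous AhR activity read as reporter mRNA 24 h after dosing, via RT-PCR, 6-FAM labelling, HpaI digestion and capillary electrophoresis. Bidirectional fit relative to DMSO.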

A short description of test [7]: ATG_AP_1_CIS: Attagene CIS-FACTORIAL HepG2 Assay for human Activator Protein 1 (AP-1) (AID 2282931). Conditions: HepG2 Attagene cis-factorial AP-1 reporter mRNA; actives raise or lower the signal. In short, it runs like this:
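Bidirectional concentration-response fitting against DMSO controls. Underlying signal: reporter mRNA from cis-promoter constructs in transiently transfected HepG2, measured after 24 h by RT-PCR and capillary electrophoresis.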

A short description of test [8]: ATG_AP_2_CIS: Attagene CIS-FACTORIAL HepG2 Assay for human Activator Protein 2 (AP-2) (AID 2282932). Conditions: HepG2 AP-2 cis-reporter, Attagene transcription factor profiling; actives raise or lower the signal. In short, it runs like this:
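Liver-derived HepG2 line, cis-reporter system measuring endogenous factors; 24 h dosing; reporter mRNA detected by fluorescent RT-PCR and capillary electrophoresis.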

The nature of test [9]: ATG_BRE_CIS: Attagene CIS-FACTORIAL HepG2 Assay for human Bone Morphogenetic Protein (BMP) Response Element (BRE) (AID 2282933). The conditions noted are these: HepG2 BMP response element reporter, Attagene transcription factor profiling; actives raise or lower the signal. In short, it runs like this: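 HepG2 cells transiently transfected with multiplexed cis-element reporter units were dosed with chemical for 24 h. Reporter mRNA was measured by RT-PCR with fluorescent labelling, HpaI digestion and capillary electrophoresis; bidirectional fitting relative to DMSO.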

Test [10] has as its target Retinoic acid receptor alpha (Homo sapiens) (UniProt P10276). Briefly: ATG_DR5_RAR_CIS: Attagene CIS-FACTORIAL HepG2 Assay for human Retinoic Acid Receptor Alpha (RARE), DR5 submotif (AID 2282934).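 On AC50: reporter responds to endogenous RAR alpha beta and gamma in HepG2 not RARA alone.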 The conditions noted are these: HepG2 Attagene cis-factorial RARE DR5 reporter, mRNA; actives raise or lower the signal. In short, it runs like this:
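HepG2 cells transiently transfected with multiplexed reporter units; DR5 cis-element drives reporter through endogenous transcription factors. After 24 h dosing, reporter mRNA quantified by RT-PCR, fluorescent labeling, HpaI digestion and capillary electrophoresis; bidirectional fitting versus DMSO.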

Aryl hydrocarbon receptor (Homo sapiens), sequence (P35869 whole entry, looked up): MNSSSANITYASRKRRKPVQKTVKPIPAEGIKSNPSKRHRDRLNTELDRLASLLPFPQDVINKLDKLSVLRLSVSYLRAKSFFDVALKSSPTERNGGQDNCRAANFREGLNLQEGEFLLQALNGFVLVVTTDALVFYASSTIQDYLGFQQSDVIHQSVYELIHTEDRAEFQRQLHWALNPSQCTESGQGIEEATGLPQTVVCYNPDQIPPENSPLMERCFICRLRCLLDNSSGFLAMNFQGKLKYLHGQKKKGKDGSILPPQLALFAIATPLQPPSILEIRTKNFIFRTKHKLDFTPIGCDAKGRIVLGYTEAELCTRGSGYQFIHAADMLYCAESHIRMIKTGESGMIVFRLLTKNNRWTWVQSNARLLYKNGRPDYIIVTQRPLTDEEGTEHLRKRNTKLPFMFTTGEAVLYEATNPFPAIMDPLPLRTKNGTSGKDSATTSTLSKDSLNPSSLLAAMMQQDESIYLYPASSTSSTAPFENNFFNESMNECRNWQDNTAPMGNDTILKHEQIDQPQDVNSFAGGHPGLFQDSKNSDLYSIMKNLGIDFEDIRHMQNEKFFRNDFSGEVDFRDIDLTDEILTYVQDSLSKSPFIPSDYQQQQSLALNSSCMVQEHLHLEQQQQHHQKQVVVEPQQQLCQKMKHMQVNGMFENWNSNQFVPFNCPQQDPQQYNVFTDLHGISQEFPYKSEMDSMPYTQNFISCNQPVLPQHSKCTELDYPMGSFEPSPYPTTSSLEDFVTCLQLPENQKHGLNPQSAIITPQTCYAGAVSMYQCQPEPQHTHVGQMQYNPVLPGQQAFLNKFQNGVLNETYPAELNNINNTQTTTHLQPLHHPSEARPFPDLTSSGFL
Retinoic acid receptor alpha (Homo sapiens), sequence (P10276 whole entry, looked up): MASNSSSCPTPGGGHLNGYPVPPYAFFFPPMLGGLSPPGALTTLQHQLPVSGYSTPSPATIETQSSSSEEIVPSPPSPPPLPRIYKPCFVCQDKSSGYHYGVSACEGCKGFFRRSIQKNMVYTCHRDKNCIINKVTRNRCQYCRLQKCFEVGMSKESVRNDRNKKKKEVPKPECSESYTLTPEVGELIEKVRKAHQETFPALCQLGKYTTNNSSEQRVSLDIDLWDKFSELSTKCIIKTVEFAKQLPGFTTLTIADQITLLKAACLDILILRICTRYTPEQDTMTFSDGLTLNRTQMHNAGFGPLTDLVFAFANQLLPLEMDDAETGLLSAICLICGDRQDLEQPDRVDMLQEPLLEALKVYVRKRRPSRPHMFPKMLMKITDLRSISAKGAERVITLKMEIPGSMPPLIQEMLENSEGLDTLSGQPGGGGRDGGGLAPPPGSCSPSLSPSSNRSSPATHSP

As to `Cc1cc(CCN2CCN(c3nsc4ccccc34)CC2)cc2c1NC(=O)CC2(C)C`, the molecule was classed as inactive in [1], in test [2], in test [4], in test [6], in test [8] and in [9]. The figures for the AC50 in test [3], in test [5] and in [7] were 7.43 µM (active), 2.82 µM (active) and 3.21 µM (active), respectively.
As for `c1ccc2c(c1)ccc1ccccc12`, the outcome in [1], in test [2], in [3], in [4], in test [5] and in test [6] was inactive. Further, the outcome in test [7], in [8] and in test [9] was inactive.
Take `COCC(C)OCC(C)O` (stereo not drawn): the outcome in test [1], in [2], in test [3], in test [4], in test [5] and in [6] was inactive. Besides, the result in test [7], in [8] and in test [9] was inactive.
On to `COC(=O)CCCCC(=O)OC`, for which the molecule was classed as inactive in test [1], in test [2], in test [3], in test [4], in test [5] and in [6]. Moreover, the molecule was classed as inactive in test [7], in [8] and in test [9].
`ClC1=C(Cl)C(Cl)(Cl)C(Cl)=C1Cl`: the outcome in [1], in test [2], in test [3], in [4], in test [5] and in test [6] was inactive. Moreover, the molecule was classed as inactive in test [7], in [8] and in [9]. Further, the concentration at half-maximal activity (AC50) (usually the concentration giving half of the maximal activity seen) is 11.9 µM (active) in [2]; 16.9 µM (active) in [3]; 11.1 µM (active) in test [4]; 6.59 µM (active) in [5]; 8.81 µM (active) in test [6].
`c1ccc2c(c1)Cc1ccccc1-2`: the outcome in test [1], in [2], in [3], in test [4], in test [5] and in [6] was inactive. The molecule was called inactive in [7], in test [8] and in test [9].
Turning to `CCC(=C(c1ccc(O)cc1)c1ccc(OCCN(C)C)cc1)c1ccccc1`, the molecule was classed as inactive in [1], in test [2], in test [3], in [4], in test [5] and in test [6]. In addition, the result in test [7], in test [9] and in [10] was inactive. Moreover, the half-maximal activity concentration (AC50) is 5.22 µM (active) and 7.1 µM (active) in test [4]; 9.72 µM (active) and 2.37 µM (active) in test [5]; 10.5 µM (active) in [9]; 11.1 µM (active) in test [10].
As for `O=[N+]([O-])c1ccc(O)cc1`, the call in [1], in test [2], in test [3], in [4], in test [5] and in test [6] was inactive. For the same molecule, the outcome in [7], in test [8] and in [9] was inactive.
For `O=C(/C=C/c1ccc(O)cc1)CC(=O)/C=C/c1ccc(O)cc1`, the AC50 in test [1] was 49.4 µM (active); in test [4] it was 77.7 µM (active); in [5], 18.9 µM (active); in test [7], 62 µM (active); in test [8], 100 µM (active). Besides, the molecule was classed as inactive in test [2], in test [3], in [6], in test [9] and in test [10].
`CC(C)(C)CC(C)(C)c1ccc(O)c(-n2nc3ccccc3n2)c1`: the figures for the AC50 in test [1], in test [4] and in [7] were 80.4 µM (active), 61.4 µM (active) and 58.3 µM (active), respectively. The call in test [2], in test [3], in test [5], in test [6], in [8] and in test [9] was inactive.
On to `CC(C)(C)c1cc(C(C)(C)C)c(O)c(C(C)(C)C)c1`, for which the molecule was called inactive in [1], in test [2], in [3], in [4], in [5] and in test [6]. Moreover, in test [9], the outcome was inactive. Moreover, the concentration at half-maximal activity (AC50) was 74.9 µM (active) in [4]; 76.4 µM (active) and 27 µM (active) in [7].
In the case of `OCCC(F)(F)C(F)(F)C(F)(F)C(F)(F)C(F)(F)C(F)(F)F`, the call in test [1], in test [2], in test [3], in test [4], in test [5] and in test [6] was inactive. For the same molecule, the call in [7], in test [8] and in [9] was inactive. For the same molecule, the AC50 in [2] is 154 µM (active); in test [3], 146 µM (active); in test [4] it was 145 µM (active); in [5], 182 µM (active); in [7] it was 77.3 µM (active).
For the molecule `O=c1c(-c2ccc(O)cc2)coc2cc(O)ccc12`, the call in [1], in test [2], in [3], in test [5], in test [6] and in [7] was inactive. Moreover, the molecule was called inactive in test [9] and in test [10]. Further, the concentration at half-maximal activity (AC50) in test [3] was 100 µM (active) and 75.6 µM (active); in test [6], 69.7 µM (active).
For the molecule `CC#C[C@]1(O)CC[C@H]2[C@@H]3CCC4=CC(=O)CCC4=C3[C@@H](c3ccc(N(C)C)cc3)C[C@@]21C`, the molecule was called inactive in test [1], in [2], in [3], in test [4], in [6] and in test [7]. For the same molecule, the AC50 in test [2] is 49.8 µM (active) and 47.6 µM (active) and 23.3 µM (active); in test [4], 56.9 µM (active); in test [5], 10.4 µM (active) [middle of 4 runs]; in [6], 6.86 µM (active) and 5.91 µM (active); in [7], 27.6 µM (active) and 66.9 µM (active) and 63.5 µM (active); in test [9] it was 22.4 µM (active) [middle of 4 runs].
`c1ccc2cc3c(ccc4ccccc43)cc2c1`: the call in test [1], in test [2], in test [3], in [4], in test [5] and in test [7] was inactive. Further, the molecule was called inactive in test [8], in test [9] and in test [10]. In addition, the AC50 in test [5] is 1.7 µM (active) and 1.25 µM (active) and 3.19 µM (active); in test [7], 2.33 µM (active).
`O=C(O)Cc1cc(I)c(Oc2cc(I)c(O)c(I)c2)c(I)c1`: the molecule was classed as inactive in test [1], in test [2], in [5], in [6] and in test [9]. For the same molecule, the half-maximal activity concentration (AC50) is 18.3 µM (active) in test [2]; 29.1 µM (active) and 17.8 µM (active) in test [3]; 22.4 µM (active) and 16.7 µM (active) in test [4]; 14.9 µM (active) in test [5]; 89.3 µM (active) in test [6]; 16.5 µM (active) and 122 µM (active) in test [7]. Besides, the concentration at half-maximal activity (AC50) in test [9] is 51 µM (active).
